Screens as filed in PubChem BioAssay.
TROY NFkB inh: inhibitors of TROY-driven NF-kB signaling, primary screen, Q293 LMP1-TROYcd cells, NF-kB luciferase, uHTS; Q293 LMP1-TROYcd NF-kB luciferase reporter, 4 h; inhibition, % at 10 µM; 0.98% of 360,000 active;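 active means compounds whose plate-normalised and pattern-corrected inhibition of the luciferase reporter signal at the single screening dose is 50% or more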
LMP1 NFkB inh: EBV LMP1-driven NF-kappaB luciferase reporter inhibitors, primary screen, cell-based, luminescence, single point; LMP1-induced NF-kappaB luciferase reporter cells; 0.69% of 350,000 active; inhibition, % at 12.5 µM; AID 504558, 2011; in the data active means inhibition above about 41%;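 further: 0% = neutral control wells and 100% = reference inhibitor control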
LGR2 antag: inhibitors of bursicon-induced LGR2 CRE-luciferase signal, primary screen, cell-based, HEK293, CRE-luciferase reporter, bursicon stimulation | AID 720647, 2013 | inhibition, % at 9.99 µM | Drosophila bursicon receptor LGR2 (rickets) | bursicon-stimulated, 4 h | 0.35% of 380,000 active;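 active means drop in luminescence signal, shown as inhibition above about 50% in the replicate tests, limit read from the data, passing the limit was not always enough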;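 further: agonist challenge used bursicon conditioned medium at about half maximal strength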
TWEAK Fn14 block: inhibitors of TWEAK-Fn14 signaling, primary screen, luciferase reporter cells, uHTS | TWEAK-stimulated Fn14 reporter cells, luciferase luminescence, 8 h | inhibition, % at 10 µM | 2% of 360,000 active | AID 1159606, 2016; in the data active means inhibition above about 50%
EWS-Fli inh: EWS/Fli-driven NR0B1 reporter inhibitors, primary screen, A673 cells, NR0B1 luciferase, luminescence, MLPCN library; viability-normalised; inhibition, % at 12.6 µM; 0.67% of 350,000 active; AID 651661, 2012;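 active means mean inhibition of at least 50% after viability correction, with every replicate also passing that limit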;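 further: firefly luciferase signal divided by Alamar Blue viability fluorescence both relative to DMSO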
Starred values were filed as active, the others as inactive; . = no result shown; ! = not active in a repeat. This is a sample that favours compounds with a hit; in the whole collection about 2.6% have one here.

SMILES | TROY NFkB inh | LMP1 NFkB inh | LGR2 antag | TWEAK Fn14 block | EWS-Fli inh
C[C@@H]1CCCCO[C@H](CN(C)Cc2ccc(C(F)(F)F)cc2)[C@H](C)CN([C@@H](C)CO)C(=O)c2cc(NC(=O)C3CCCCC3)ccc2O1 | . | . | 32 | . | 47
COc1ccc(Nc2ncnc3c2c(C)c(C)n3CCCN(C)C)cc1 | 55* | -4 | 21 | 59* | -46
C[C@@H]1CCCCO[C@@H](CN(C)CC2CCCCC2)[C@@H](C)CN([C@@H](C)CO)C(=O)c2cc(NC(=O)Nc3ccc(C(F)(F)F)cc3)ccc2O1 | . | . | . | . | 65*
Cn1c(Oc2ccc(Cl)cc2)c(C=O)c2ccccc21 | 29 | -3 | . | 64* | .
O=C(C[C@H]1CC[C@H]2[C@@H](COC[C@@H](O)CN2Cc2nccs2)O1)NCc1ccc(F)cc1 | . | . | -4 | . | -9
Cc1ccc2ncccc2c1 | -7 | -8 | 0 | 1 | -3
COc1ccc(/C=N/NC(=O)c2[nH]nc3c2CCc2ccccc2-3)cc1OC | 5 | 13 | -5 | 20 | 53*
CCC(C)Nc1ccc(NC(C)CC)cc1 (configuration not stated) | 39 | 22 | . | 69* | .
N=c1cc(C2(O)CCCCC2)n2c(nc3ccccc32)s1 | 27 | 6 | . | 64* | .
COc1ccc2c3c(n(C)c2c1)[C@H](CO)N(Cc1ccncc1)CC31CCN(C(=O)NC(C)C)CC1 | . | . | 6 | . | -2
Cc1ccc2nc(NCC(=O)O)nc(-c3ccccc3)c2c1 | -1 | 3 | . | 32 | .
CCN1CCN(Cc2ccc(NC(=O)c3cc(NC(=O)C(=O)c4c[nH]c5ccccc45)cc(OC)c3)cc2C(F)(F)F)CC1 | -4 | -35 | -23 | 76*! | 54*
COc1ccc(-c2nc(-c3cccs3)no2)cc1 | 58* | 48* | 81* | 86* | 82*
COc1cc(-c2coc3c(C(=O)NCc4ccc(OC)c(OC)c4)cccc23)ccc1O | 67* | . | 45 | 95* | 27
O=S(=O)(CCSc1nc2ccccc2s1)c1nc2ccccc2s1 | 69* | 6 | . | 83* | .
CCOc1cc(/C=N/NC(=O)COc2ccc(Cl)cc2)ccc1OS(=O)(=O)c1ccccc1 | 27 | -1 | . | 54* | .
C[C@@H]1CN([C@@H](C)CO)S(=O)(=O)c2ccc(C#CC3CCCC3)cc2O[C@H]1CN(C)C(=O)C1CC1 | . | . | 13 | . | 16
COc1ccc(CN(C)C[C@H]2Oc3ccc(NS(=O)(=O)c4ccc(Cl)cc4)cc3C(=O)N([C@@H](C)CO)C[C@H]2C)cc1 | . | . | -8 | . | 14
CC(C)NC(=O)c1ccc(-c2cccc(C(F)(F)F)c2)o1 | -69 | -12 | 7 | -23 | .
O=C1c2ccccc2C(=O)c2c(O)c(O)cc(O)c21 | 1 | 8 | 4 | -3 | -16
COc1ccc(-c2sc3ccc(N4CCOCC4)cc3c2C#CCO)cc1 | 54* | -1 | 32 | 90* | 26
O=c1cc(C(F)(F)F)[nH]c2c(C(F)(F)F)cccc12 | 58* | -2 | . | 61* | .
O=C(NCc1ccccc1)[C@H]1[C@H](CO)[C@H]2Cn3c(ccc(/C=C/c4ccccc4)c3=O)[C@@H]1N2CC1CC1 | . | . | 9 | . | 0
C[C@H]1CN([C@@H](C)CO)C(=O)Cc2cc(NC(=O)Nc3ccc(F)cc3)ccc2O[C@H]1CN(C)Cc1ccc(C(F)(F)F)cc1 | . | . | 1 | . | -16
CC(C)c1cc(NC(=O)c2ccccc2)cc(C(C)C)c1O | -4 | 59* | 18 | -11 | 6
Cc1cc(Br)ccc1N=C1NC(=O)CS1 | 13 | 0 | -4 | 5 | 9
C[C@@H]1CN([C@H](C)CO)C(=O)c2cc(C#CC3CC3)cnc2O[C@@H]1CN(C)S(=O)(=O)c1cccc(F)c1 | . | . | 20 | . | 3
Nn1c(-c2cccs2)nc2sc3c(c2c1=O)CCCC3 | -19 | -36 | -53 | 29 | .
CCCNC(=O)C[C@H]1CC[C@H]2[C@@H](COc3ccc(NC(=O)c4ccc5c(c4)OCO5)cc3C(=O)N2C)O1 | . | . | 9 | . | -6
CCOc1ccc(N(CC(=O)NC2CC3CCC2C3)S(=O)(=O)c2ccccc2)cc1 (configuration not stated) | -3 | 18 | 15 | 56* | 9
